This is an account of results in PubChem BioAssay (EPA / NIEHS).

For assay [1], the target named is human Peripheral-type Benzodiazepine Receptor (PBR), TSPO (gene 706) (UniProt P30536). Briefly: NVS_MP_hPBR: NovaScreen (NVS) Membrane Protein Assay for human Peripheral-type Benzodiazepine Receptor (PBR) (AID 2283331; active = hit-call score of the fitted dose curve at least 0.9, where 1 is the maximum;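 also: hits reduce radioligand binding relative to DMSO baseline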). In outline: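 Cell-free binding to human colonic membrane preparations measured by filter-based scintillation counting after 1 h. Compounds first run at 25 uM in duplicate, then concentration series for actives; signal loss against DMSO baseline.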
Chain of human Peripheral-type Benzodiazepine Receptor (PBR), TSPO (gene 706) (P30536 whole entry, looked up): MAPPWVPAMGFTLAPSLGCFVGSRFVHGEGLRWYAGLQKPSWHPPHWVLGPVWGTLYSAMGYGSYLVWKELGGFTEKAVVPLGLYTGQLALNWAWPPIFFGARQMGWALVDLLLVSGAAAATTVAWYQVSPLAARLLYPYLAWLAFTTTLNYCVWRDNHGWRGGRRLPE

Assay [2] is described as follows: CCTE_Shafer_MEA_acute_per_network_burst_spike_number_mean: CCTE's Neural Acute Assay for Average Number of Spikes in a Network Burst, Shafer Lab (AID 2284019).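 As to AC50: curve fitted for loss of signal so actives reduce spikes per network burst.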 In outline: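 Percent change from baseline in mean spikes per network burst, spikes detected at 8x rms noise. Each compound at 0.03-40 uM in at least three wells of rat cortical cultures, recorded 40 min before and 40 min during exposure.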

The nature of assay [3]: CCTE_Shafer_MEA_acute_per_network_burst_spike_number_std: CCTE's Neural Acute Assay for Standard Deviation of Number of Spikes in a Network Burst, Shafer Lab (AID 2284020).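 Also: fitted for decrease in spike-number SD versus DMSO so actives lower it.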 In outline: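 Endpoint: percent change from 40 min baseline in standard deviation of spikes per network burst, after 40 min compound exposure (0.03-40 uM, 37 C). Cortical rat neurons on MEA at DIV 13 or 15; spikes detected at 8x rms noise, 300-5000 Hz band-pass.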

Assay [4] can be described thus: CCTE_Shafer_MEA_acute_per_network_burst_electrodes_number_mean: CCTE's Neural Acute Assay for Mean Number of Electrodes in a Network Burst, Shafer Lab (AID 2284021).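 Also: curves fitted for decreases only so hits reduce electrodes per burst.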 A digest of the protocol:
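Rat primary cortical neurons on 48-well MEAs, DIV 13 or 15, were treated at 0.03-40 uM. Spikes were detected at 8x rms noise and recorded at 37 C. The mean electrodes per network burst in a 40 min exposure recording was expressed as percent change from a 40 min baseline.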

A short description of assay [5]: CCTE_Shafer_MEA_acute_network_burst_percentage: CCTE's Neural Acute Assay for Percentage of Network Bursts, Shafer Lab (AID 2284022).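 Also: curves fitted for loss so actives lower network burst percentage.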 A digest of the protocol:
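Rat primary cortical neuron networks on 48-well MEA plates, DIV 13 or 15, treated acutely with compound (0.03-40 uM, at least three wells). Percent of spikes within network bursts compared between 40-min recordings before and during exposure at 37 C, expressed as percent change.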

The nature of assay [6]: CCTE_Shafer_MEA_acute_cross_correlation_area: CCTE's Neural Acute Assay for Area of Cross Correlation, Shafer Lab (AID 2284024).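 Also: curves fitted for loss of cross-correlation area so actives lower synchrony.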 A digest of the protocol:
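Rat primary cortical neurons on 48-well MEA, DIV 13 or 15; compounds 0.03-40 uM. Baseline and post-exposure 40 min recordings at 37 C; percent change in area under pooled inter-electrode cross-correlation near zero lag, relative to DMSO.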

Assay [7] can be described thus: CCTE_Shafer_MEA_acute_cross_correlation_HWHM: CCTE's Neural Acute Assay for Cross Correlation at Half Width at Half Maximum, Shafer Lab (AID 2284026).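 Also: percent change per well from pre-dose baseline in spike cross-correlogram half width; hits are a decrease in cross-correlogram half width relative to DMSO.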 In outline:
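Rat primary cortical neurons on 48-well MEA plates; 40-min baseline and 40-min post-exposure recordings at 37 C on DIV 13 or 15, compounds 0.03-40 uM. Spikes detected at 8x rms noise; percent change in cross-correlogram HWHM per well vs baseline.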

Assay [8] can be described thus: CCTE_Shafer_MEA_acute_synchrony_index: CCTE's Neural Acute Assay for Synchrony, Shafer Lab (AID 2284027).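 Also: network synchrony index of spontaneous spiking in primary rat cortical neurons on MEAs; fitted for loss of signal so actives lower synchrony relative to DMSO.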 A digest of the protocol:
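Acute exposure of rat primary cortical neurons (DIV 13 or 15) at 0.03-40 uM. Synchrony index, 40 min before vs after, as % change relative to DMSO control.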

A short description of assay [9]: CCTE_Deisenroth_AIME_384WELL_CTox_Active: Cytotoxicity Assessment (CTOX) in CCTE's 384-well Estrogen Receptor Transactivation Assay with AIME metabolic competence (metabolism positive), Deisenroth Lab (AID 2284037; active = hit-call score of the fitted dose curve at least 0.9, where 1 is the maximum;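 also: chemicals first conditioned 2 h by alginate-bound induced rat liver S9 before cells; activity means signal loss indicating cell death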). In outline:
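Cytotoxicity in VM7Luc4E2 breast cells, 24 hour, measured as protease-substrate fluorescence loss, after 2-hour metabolic conditioning with induced rat hepatic S9 in alginate microspheres. Concentrations 0.002 - 200 uM, 10 points, bidirectional fitting.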

Assay [10] in a line: CCTE_Shafer_MEA_acute_LDH: CCTE's Lactate Dehydrogenase Assay for Cytotoxicity in the Neural Acute Assay, Shafer Lab (AID 2284086; active = hit-call score of the fitted dose curve at least 0.9, where 1 is the maximum;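 also: active means LDH release rises above DMSO vehicle level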). A digest of the protocol: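 Cytotoxicity readout: spectrophotometric LDH activity in supernatant of rat primary cortical neurons, post-plating day 13 or 15, sampled after 40 min compound exposure; signal gain relative to DMSO baseline.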
Assay [11] can be described thus: CEETOX_H295R_MTT_cell_viability: Viability Assessment in the CeeTox HT-H295R MTT Assay (AID 2283718). A digest of the protocol:
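MTT reduction (0.5 mg/ml, 4 h at 37 C; absorbance at 570 and 650 nm) gave viability as background-corrected percent change versus controls. H295R cells had 48 h forskolin (10 uM) prestimulation, then 48 h chemical exposure at 0.1% DMSO.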

In assay [12] the target is Nuclear receptor subfamily 1 group I member 2 (Homo sapiens) (UniProt O75469). Briefly: NVS_NR_hPXR: NovaScreen (NVS) Nuclear Receptor Binding Assay for human Pregnane X Receptor (PXR) (AID 2283365; active = hit-call score of the fitted dose curve at least 0.9, where 1 is the maximum;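 also: a drop in FRET signal versus DMSO baseline means the compound binds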). In outline:
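Cell-free TR-FRET binding assay with extracted human PXR protein, read 2 h after dosing. Primary screen run in duplicate at 25 uM, actives followed in concentration series; loss of signal fitted against DMSO baseline.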

The subject of assay [13] is Sodium/Iodide Symporter (NIS), SLC5A5 (gene 6528). Briefly: CPHEA_Stoker_NIS_Inhibition_RAIU: CPHEA's Radioactive Iodide Uptake (RAIU) Assay for Sodium/Iodide Symporter (NIS) Inhibition, Stoker and Laws Labs (AID 2283841; active = hit-call score of the fitted dose curve at least 0.9, where 1 is the maximum). A digest of the protocol: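 Iodide uptake read as CPM of intracellular 125I (final 329 pM) after 2 h room-temperature exposure in HEPES-buffered HBSS, pH 7.4. Human NIS-expressing HEK293T cells; six concentrations 0.001–100 uM, 0.5% DMSO, normalised to DMSO wells.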

Assay [14] is described as follows: CPHEA_Stoker_NIS_Cytotoxicity: Cytotoxicity Assessment for CPHEA's Radioactive Iodide Uptake (RAIU) Assay for Sodium/Iodide Symporter (NIS) Inhibition, Stoker and Laws Labs (AID 2283897; active = hit-call score of the fitted dose curve at least 0.9, where 1 is the maximum). A digest of the protocol: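 CellTiter-Glo ATP luminescence gauged viability in HEK293T cells expressing human NIS after 2 h chemical exposure. Concentrations ran 0.001–100 uM in 0.5% DMSO; DMSO served as baseline for the loss-of-signal fit.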

In assay [15] the target is bovine Estrogen Receptor (ER), ESR1 (gene 407238) (UniProt P49884). Briefly: NVS_NR_bER: NovaScreen (NVS) Nuclear Receptor Binding Assay for bovine Estrogen Receptor (ER) (AID 2283345; active = hit-call score of the fitted dose curve at least 0.9, where 1 is the maximum;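 also: actives lower the bound radioligand count which means they displace the ER ligand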). In outline: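 Displacement of a radioligand from estrogen receptor in bovine uterine membrane preparations; scintillation signal taken at 18 hours, DMSO as baseline. Single-concentration duplicates (25 uM) preceded concentration-response follow-up of actives.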
Chain of bovine Estrogen Receptor (ER), ESR1 (gene 407238) (P49884 whole entry, looked up): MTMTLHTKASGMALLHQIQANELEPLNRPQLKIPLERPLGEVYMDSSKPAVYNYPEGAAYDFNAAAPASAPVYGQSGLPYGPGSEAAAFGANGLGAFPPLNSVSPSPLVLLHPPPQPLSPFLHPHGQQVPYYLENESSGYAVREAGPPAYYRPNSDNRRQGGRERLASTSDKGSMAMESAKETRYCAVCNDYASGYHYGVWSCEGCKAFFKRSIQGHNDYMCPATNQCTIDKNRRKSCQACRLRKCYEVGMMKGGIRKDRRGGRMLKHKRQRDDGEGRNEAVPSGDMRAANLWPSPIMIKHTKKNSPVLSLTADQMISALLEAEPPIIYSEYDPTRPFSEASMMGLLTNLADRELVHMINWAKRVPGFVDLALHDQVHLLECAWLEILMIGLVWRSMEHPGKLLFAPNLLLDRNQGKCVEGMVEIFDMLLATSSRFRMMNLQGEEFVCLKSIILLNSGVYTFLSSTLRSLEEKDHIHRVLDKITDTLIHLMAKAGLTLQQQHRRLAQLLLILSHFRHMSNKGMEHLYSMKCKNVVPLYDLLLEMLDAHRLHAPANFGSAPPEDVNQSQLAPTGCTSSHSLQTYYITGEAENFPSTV

Assay [16] addresses human Phosphoinositide 3-kinase alpha (PI3Ka), PIK3CA (gene 5290) (UniProt P42336). Briefly: NVS_ENZ_hPI3Ka: NovaScreen (NVS) Enzymatic Assay for human Phosphoinositide 3-kinase alpha (PI3Ka) (AID 2283196; active = hit-call score of the fitted dose curve at least 0.9, where 1 is the maximum). A digest of the protocol:
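Enzyme activity as fluorescence after mobility-shift separation of substrate and product, 1 h reaction, recombinant human PI3Kα; concentration-response to 50 uM max for chemicals passing a 25 uM duplicate screen.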

Assay [17] concerns the target human Dopamine Transporter (DAT), SLC6A3 (gene 6531) (UniProt Q01959). Briefly: NVS_TR_hDAT: NovaScreen (NVS) Transporter Assay for human Dopamine Transporter (DAT) (AID 2283374; active = hit-call score of the fitted dose curve at least 0.9, where 1 is the maximum;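 also: activity means loss of bound radioligand signal relative to DMSO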). In outline:
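Duplicate single-point screening at 25 uM preceded concentration-series follow-up of actives. Binding was measured by competitive displacement of a radioligand from DAT protein, filter-counted by scintillation 1 h after dosing. Decrease relative to DMSO taken as activity.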

Assay [18] concerns the target Peroxisome proliferator-activated receptor gamma (Homo sapiens) (UniProt P37231). Briefly: NVS_NR_hPPARg: NovaScreen (NVS) Nuclear Receptor Binding Assay for human Peroxisome Proliferator-activated Receptor gamma (PPARg) (AID 2283370; active = hit-call score of the fitted dose curve at least 0.9, where 1 is the maximum). In outline:
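Cell-free fluorescence polarization binding to human PPARg protein, read 2 h after dosing. Primary screen in duplicate at 25 uM, actives followed in concentration series; loss of signal relative to DMSO scored.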

In assay [19] the target is human Ephrin type-A Receptor 1 (EphA1), EPHA1 (gene 2041) (UniProt P21709). In words: NVS_ENZ_hEphA1: NovaScreen (NVS) Enzymatic Assay for human Ephrin type-A Receptor 1 (EphA1) (AID 2283158; active = hit-call score of the fitted dose curve at least 0.9, where 1 is the maximum;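 also: activity is signal loss versus DMSO meaning EphA1 kinase inhibition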). In outline:
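Cell-free kinase activity with recombinant protein, 1 hour after dosing; product separated by electrophoretic mobility shift, fluorescence read. Primary screen at 25 uM in duplicate; hits run as concentration-response up to 50 uM, relative to DMSO.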

Results filed as inconclusive are left out. Calls of active or inactive are those of the source. The calls were made as follows, unless noted: active = hit-call score of the fitted dose curve at least 0.9, where 1 is the maximum; inactive = score below 0.9.

Chain of Nuclear receptor subfamily 1 group I member 2 (Homo sapiens) (O75469 whole entry, looked up): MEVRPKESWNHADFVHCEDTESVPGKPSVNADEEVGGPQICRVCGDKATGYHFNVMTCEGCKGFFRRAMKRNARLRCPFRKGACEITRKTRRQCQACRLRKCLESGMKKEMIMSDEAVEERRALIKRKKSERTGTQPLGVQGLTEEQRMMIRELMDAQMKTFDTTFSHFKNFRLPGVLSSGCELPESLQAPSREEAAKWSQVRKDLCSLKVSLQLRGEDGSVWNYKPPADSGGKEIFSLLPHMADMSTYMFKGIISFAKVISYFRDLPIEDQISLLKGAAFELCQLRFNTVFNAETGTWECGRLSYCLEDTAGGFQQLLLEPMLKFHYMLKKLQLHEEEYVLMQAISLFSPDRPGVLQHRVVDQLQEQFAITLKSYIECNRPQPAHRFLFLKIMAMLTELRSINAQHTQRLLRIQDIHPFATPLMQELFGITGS
Chain of human Dopamine Transporter (DAT), SLC6A3 (gene 6531) (Q01959 whole entry, looked up): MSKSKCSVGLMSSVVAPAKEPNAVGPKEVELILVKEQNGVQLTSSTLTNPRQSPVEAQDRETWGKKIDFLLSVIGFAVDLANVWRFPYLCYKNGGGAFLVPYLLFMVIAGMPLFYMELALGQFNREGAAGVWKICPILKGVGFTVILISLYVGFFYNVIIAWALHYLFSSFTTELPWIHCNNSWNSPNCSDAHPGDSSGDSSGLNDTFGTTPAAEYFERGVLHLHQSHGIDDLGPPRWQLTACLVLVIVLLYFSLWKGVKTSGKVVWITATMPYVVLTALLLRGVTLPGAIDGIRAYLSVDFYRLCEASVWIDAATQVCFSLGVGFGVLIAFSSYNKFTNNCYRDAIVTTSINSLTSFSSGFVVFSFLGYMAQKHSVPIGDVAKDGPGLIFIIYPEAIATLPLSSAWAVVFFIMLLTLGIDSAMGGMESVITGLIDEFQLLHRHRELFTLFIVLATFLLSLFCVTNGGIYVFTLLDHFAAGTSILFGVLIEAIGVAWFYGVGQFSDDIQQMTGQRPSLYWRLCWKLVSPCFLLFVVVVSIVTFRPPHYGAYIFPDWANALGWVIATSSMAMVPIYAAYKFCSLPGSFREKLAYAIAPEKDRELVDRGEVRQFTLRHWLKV
Chain of human Phosphoinositide 3-kinase alpha (PI3Ka), PIK3CA (gene 5290) (P42336 whole entry, looked up): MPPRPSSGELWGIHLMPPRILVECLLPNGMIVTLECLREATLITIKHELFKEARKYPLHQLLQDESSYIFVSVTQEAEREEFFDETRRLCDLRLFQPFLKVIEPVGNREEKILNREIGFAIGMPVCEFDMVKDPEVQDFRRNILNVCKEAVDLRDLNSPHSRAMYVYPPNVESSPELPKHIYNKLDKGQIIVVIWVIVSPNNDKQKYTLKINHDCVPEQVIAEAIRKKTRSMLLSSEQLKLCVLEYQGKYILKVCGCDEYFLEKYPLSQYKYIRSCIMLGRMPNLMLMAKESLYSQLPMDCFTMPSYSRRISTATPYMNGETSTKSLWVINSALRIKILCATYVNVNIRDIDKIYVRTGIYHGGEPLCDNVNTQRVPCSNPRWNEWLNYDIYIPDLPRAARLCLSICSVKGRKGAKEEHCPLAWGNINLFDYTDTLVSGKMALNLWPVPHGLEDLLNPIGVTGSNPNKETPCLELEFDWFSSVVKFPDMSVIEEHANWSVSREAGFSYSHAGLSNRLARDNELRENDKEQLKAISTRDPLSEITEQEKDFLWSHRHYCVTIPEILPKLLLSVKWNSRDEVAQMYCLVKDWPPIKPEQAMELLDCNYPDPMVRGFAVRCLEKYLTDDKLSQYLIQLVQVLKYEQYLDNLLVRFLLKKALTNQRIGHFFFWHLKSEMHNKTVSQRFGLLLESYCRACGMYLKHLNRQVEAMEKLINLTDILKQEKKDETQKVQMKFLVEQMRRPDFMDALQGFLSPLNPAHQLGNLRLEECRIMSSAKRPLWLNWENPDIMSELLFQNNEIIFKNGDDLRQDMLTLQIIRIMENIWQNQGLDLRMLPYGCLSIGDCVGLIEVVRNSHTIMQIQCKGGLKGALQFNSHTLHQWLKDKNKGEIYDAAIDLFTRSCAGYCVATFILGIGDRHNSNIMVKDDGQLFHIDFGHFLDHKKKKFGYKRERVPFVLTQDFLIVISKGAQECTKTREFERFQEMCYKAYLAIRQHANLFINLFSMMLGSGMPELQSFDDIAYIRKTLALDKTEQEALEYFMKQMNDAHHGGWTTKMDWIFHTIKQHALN
Chain of human Ephrin type-A Receptor 1 (EphA1), EPHA1 (gene 2041) (P21709 whole entry, looked up): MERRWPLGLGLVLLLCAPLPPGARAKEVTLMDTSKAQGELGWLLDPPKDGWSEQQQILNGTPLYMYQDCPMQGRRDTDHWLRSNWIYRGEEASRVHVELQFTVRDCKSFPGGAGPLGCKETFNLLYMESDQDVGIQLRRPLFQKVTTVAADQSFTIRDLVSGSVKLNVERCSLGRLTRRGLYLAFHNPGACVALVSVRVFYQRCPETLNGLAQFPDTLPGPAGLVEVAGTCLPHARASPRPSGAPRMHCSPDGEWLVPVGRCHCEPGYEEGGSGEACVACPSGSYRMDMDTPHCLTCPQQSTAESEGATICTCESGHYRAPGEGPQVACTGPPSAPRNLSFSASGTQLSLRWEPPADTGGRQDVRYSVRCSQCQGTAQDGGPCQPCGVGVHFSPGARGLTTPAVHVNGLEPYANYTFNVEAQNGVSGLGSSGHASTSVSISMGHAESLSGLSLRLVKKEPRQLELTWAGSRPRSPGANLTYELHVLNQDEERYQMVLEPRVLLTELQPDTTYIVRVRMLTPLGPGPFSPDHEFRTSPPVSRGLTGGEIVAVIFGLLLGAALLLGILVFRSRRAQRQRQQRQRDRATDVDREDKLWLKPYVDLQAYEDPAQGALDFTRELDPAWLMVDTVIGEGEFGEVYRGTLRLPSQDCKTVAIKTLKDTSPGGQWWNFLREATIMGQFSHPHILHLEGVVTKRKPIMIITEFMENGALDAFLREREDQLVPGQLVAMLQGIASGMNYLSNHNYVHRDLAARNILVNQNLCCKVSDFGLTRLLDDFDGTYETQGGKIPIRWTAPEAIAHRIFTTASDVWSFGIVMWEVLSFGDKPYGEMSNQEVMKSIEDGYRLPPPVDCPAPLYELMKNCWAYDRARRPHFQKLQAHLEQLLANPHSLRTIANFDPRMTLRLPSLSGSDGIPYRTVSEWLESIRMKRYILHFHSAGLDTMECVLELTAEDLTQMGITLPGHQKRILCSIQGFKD
Chain of Peroxisome proliferator-activated receptor gamma (Homo sapiens) (P37231 whole entry, looked up): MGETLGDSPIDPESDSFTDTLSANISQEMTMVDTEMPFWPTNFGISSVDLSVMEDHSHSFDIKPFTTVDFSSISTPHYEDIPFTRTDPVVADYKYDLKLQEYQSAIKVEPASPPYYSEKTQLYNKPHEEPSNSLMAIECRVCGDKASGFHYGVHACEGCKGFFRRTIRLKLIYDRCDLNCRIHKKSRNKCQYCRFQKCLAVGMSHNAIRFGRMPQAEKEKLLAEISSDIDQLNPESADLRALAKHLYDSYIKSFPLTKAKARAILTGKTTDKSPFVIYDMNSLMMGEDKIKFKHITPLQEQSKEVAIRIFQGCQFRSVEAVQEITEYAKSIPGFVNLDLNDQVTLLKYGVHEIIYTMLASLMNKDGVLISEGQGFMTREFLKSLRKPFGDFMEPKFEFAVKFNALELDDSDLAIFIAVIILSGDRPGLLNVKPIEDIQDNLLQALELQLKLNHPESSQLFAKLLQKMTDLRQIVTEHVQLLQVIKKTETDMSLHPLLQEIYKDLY

On to `CC[N+](CC)(CC(=O)Nc1c(C)cccc1C)Cc1ccccc1` (tested in a mixture with another compound), for which the AC50 in assay [1] was 4.38 µM (active); in [7], 1.05 µM (active). In addition, the call in assay [2], in [3], in assay [4], in assay [5], in assay [6] and in assay [8] was inactive. In addition, the compound was called inactive in assay [9] and in assay [10].

In the case of `Sc1nc2ccccc2s1`, the compound was called inactive in [11].

`COC(=O)[C@]1(C)CCC[C@@]2(C)[C@H]1CC=C1C=C(C(C)C)CC[C@@H]12`: the compound was classed as inactive in assay [12], in assay [13] and in [14].

For `CCCCCCCCCC/C=C/C1CC(=O)OC1=O` (stereo unspecified), the compound was classed as inactive in assay [15].

On to `CN(C)Cc1cc(C(C)(C)C)c(O)c(C(C)(C)C)c1`, for which the AC50 is 0.0516 µM (active) in assay [2], 0.0258 µM (active) in assay [3], 15 µM (active) in assay [7] and 22.8 µM (active) in [8]. Further, the compound was classed as inactive in assay [4], in assay [5], in assay [6] and in [10].

On to `CCCCCCCCCCCCCCCCCC[N+](C)(C)C`, for which the concentration at half-maximal activity (AC50) in [16] is 3.68 µM (active); in [17], 2.52 µM (active).

As to `Oc1ccc(Oc2ccccc2)cc1`, in assay [15], the AC50 is 11 µM (active).

Consider `Nc1ccc(S(=O)(=O)Nc2cnc3ccccc3n2)cc1`, for which the result in assay [12] was inactive.

On to `O=C(C(=O)c1ccccc1)c1ccccc1`, for which the results for the concentration at half-maximal activity (AC50) in assay [1] and in assay [17] were 9.56 µM (active) and 1.07 µM (active), respectively.

For the compound `O=C(CC(C(=O)OC1CCCCC1)S(=O)(=O)O)OC1CCCCC1` (stereo unspecified), in assay [12], the half-maximal activity concentration (AC50) is 8.32 µM (active). In [18], the compound was classed as inactive.

For the compound `NC(N)=Nc1nc(CSCCC(N)=NS(N)(=O)=O)cs1`, the compound was called inactive in assay [2], in [3], in assay [4], in [5], in [6] and in assay [7]. The compound was classed as inactive in [8] and in assay [10].

With `c1ccc(CNc2ncnc3nc[nH]c23)cc1`, the call in assay [11] was inactive.

Regarding `CC1(C)S[C@@H]2[C@H](NC(=O)[C@H](N)c3ccccc3)C(=O)N2[C@H]1C(=O)O`, the half-maximal activity concentration (AC50) was 12.5 µM (active) in assay [16], 3.57 µM (active) in assay [5] and 0.0846 µM (active) in assay [8]. Also, the call in assay [2], in [3], in assay [4], in assay [6], in assay [7] and in [10] was inactive.

As for `N#CCN(CC#N)CCN(CC#N)CC#N`, in assay [19], the result was inactive.

For `CC(=O)O[C@]1(C(C)=O)CC[C@H]2[C@@H]3C=C(C)C4=CC(=O)CC[C@]4(C)[C@H]3CC[C@@]21C`, the call in [15] was inactive.

Usually AC50 stands for the concentration at which the activity in the assay is half-maximal.
